Values joined by “and” are separate entries in the source; they are usually repeats but may differ in a detail not shown here. Equal values may be shown once. A structure can be active in one record and inactive in another. Active and inactive are the calls of the source.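 Rule for the calls, unless noted: active = inhibition at or above 50% relative to wild type and mutant plate controls; inactive = inhibition below 50%.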
Experiment: loss of swimming-algae plug formation – whole organism, Chlamydomonas reinhardtii, WT vs cilia-less mutant, absorbance, 96-well, primary screen (AID 463189);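 note: 0% = wild type cc124 cells in DMSO and 100% = ciliumless bld1 mutant cells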
Settings: Chlamydomonas reinhardtii gravitaxis, OD600 absorbance, 2 days; at 10 µM; stronger effect = higher value

Row | SMILES | inhibition
1 | Cc1ccccc1N1C(=O)C2ON(c3ccccc3)C(c3ccncc3)C2C1=O (centres undefined) | -10.6% (inactive)
2 | CCN(CC)CCCN1C(=O)C(=O)/C(=C(/O)c2ccc(Cl)cc2)C1c1ccccn1 (centres undefined) | 24.6% (inactive)
3 | CN/C(=C/[N+](=O)[O-])NCCSCc1ccc(CN(C)C)o1 | -22.8% (inactive)
4 | Clc1ccccc1CN1CCc2sccc2C1 | 17.9% (inactive)
5 | COc1ccc(C2C=C(c3ccc(Cl)cc3)Nc3nc(NC(C)=O)nn32)cc1 (centres undefined) | 7.51% (inactive)
6 | N#Cc1nc(-c2ccccc2Cl)oc1N1CCCCC1 | 35.9% (inactive)
7 | CC1=CC(c2ccccc2)n2nc(N3C(=O)C4CC=CCC4C3=O)nc2N1 (centres undefined) | -3.33% (inactive)
8 | CC(C)Cn1nc(NC(=O)C(C)(C)C)c2cc3ccccc3nc21 | -27.1% (inactive)
9 | CNCCCN1c2ccccc2CCc2ccccc21 | -1.03% (inactive) and 0.865% (inactive)
10 | COc1ccc(CNC(=O)[C@H](C)NC(=O)C2CCN(S(=O)(=O)c3ccc(C)cc3)CC2)cc1 | -1.92% (inactive)
11 | CCOc1ccc(/C(O)=C2/C(=O)C(=O)N(c3nc(C)c(C)s3)C2c2ccco2)cc1 (centres undefined) | -2.1% (inactive)
12 | N#C/C(=N\O)c1nc(-c2ccccc2)cs1 | 2.16% (inactive)
13 | CC(C)(C)c1ccc(C(O)CCCN2CCC(C(O)(c3ccccc3)c3ccccc3)CC2)cc1 (centres undefined) | 24.3% (inactive) and 153% (active)
14 | CCc1cc(=O)oc2c(CN3CCCC3)c(O)c(Cl)cc12 | -9.29% (inactive)
15 | COc1cccc(-c2nc(NC(C)(C)C)c3ccccc3n2)c1O | 34.2% (inactive)
16 | CCOC(=O)C1=C(C)NC(C)=C(C(=O)OC)C1c1cccc(Cl)c1Cl (centres undefined) | 14.9% (inactive) and 24.6% (inactive)
17 | CC1(C)CC(NC(=O)C23CCC(C)(/C(=N/O)C2)C3(C)C)CC(C)(C)N1 (centres undefined) | -6.59% (inactive)
18 | O=C1C(CCS(=O)c2ccccc2)C(=O)N(c2ccccc2)N1c1ccccc1 (centres undefined) | -7.13% (inactive)
19 | COc1ccc(C(=O)Nc2nc(N)n(-c3ccccc3)n2)cc1OC | 12.5% (inactive)
20 | COC(=O)C1=C(C)N=C2SC(C)C(=O)N2C1/C=C/c1ccccc1OC (centres undefined) | -14.7% (inactive)

Row | SMILES | inhibition
21 | CN1CCN(Cc2c(O)ccc3c(-c4ccccc4)cc(=O)oc23)CC1 | 8.71% (inactive)
22 | Cc1ccc(N2C(=O)C3ON(c4ccccc4)C(c4ccncc4)C3C2=O)c(C)c1 (centres undefined) | 0.697% (inactive)
23 | COc1ccccc1-c1cc(-c2cc(Cl)ccc2O)n[nH]1 | -19.8% (inactive)
24 | Cc1ccc(N(Cc2cc3ccccc3[nH]c2=O)C(=O)c2ccco2)c(C)c1 | 12% (inactive)
25 | c1ccc(-c2nc(NCC3CCCO3)c3ccccc3n2)nc1 (centres undefined) | 24.6% (inactive)
26 | CCCOC(=O)C1[C@H]2C(=O)N(Cc3ccco3)C[C@]23C=C[C@H]1O3 (some centres undefined) | 1.77% (inactive)
27 | Oc1ccc(Br)cc1-c1cc(-c2ccccc2F)[nH]n1 | -2.23% (inactive)
28 | CCOC(=O)c1cc2c(=O)n3ccccc3nc2n(Cc2ccccc2Cl)c1=N | 12.4% (inactive)
29 | Cc1c(C)c2cc(Cl)c(O)c(CN3CCN(C)CC3)c2oc1=O | 14% (inactive)
30 | Oc1ccccc1-c1nc(NCc2ccco2)c2ccccc2n1 | -8.43% (inactive)
31 | Cc1ccc2cc(CN(C(=O)c3ccco3)c3ccccc3C)c(=O)[nH]c2c1 | 32.2% (inactive)
32 | Cc1noc(NS(=O)(=O)c2ccc(N)cc2)c1C | -6.69% (inactive)
33 | CCn1nc(C(=O)O)c(=O)c2cc3c(cc21)OCO3 | -5.01% (inactive) and 17.9% (inactive)
34 | O=C(O)CCCCCN1C(=O)CCC1=O | 7.42% (inactive)
35 | CC(C)Oc1ccc2c(=O)c(-c3ccccc3)coc2c1 | -9.11% (inactive)
36 | COc1ccc(NCc2cc3ccccc3[nH]c2=O)cc1 | 7.35% (inactive)
37 | CC(=O)Nc1n[nH]c(S(=O)(=O)Cc2ccc(Cl)cc2Cl)n1 | 16.4% (inactive)
38 | Cc1oncc1C(=O)Nc1ccc(C(F)(F)F)cc1 | -2.73% (inactive) and -10% (inactive)
39 | O=C1C2ON(c3ccccc3)C(c3ccncc3)C2C(=O)N1c1ccccc1 (centres undefined) | 5.79% (inactive)

Experiment: blockers of RIG-like receptor reporter activation – cell-based, Sendai virus stimulus, luciferase, 10K MLSCN set, TLR/RLR signaling modifier project, primary screen (AID 602276;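 active = inhibition at or above 50% at 10 µM; inactive = inhibition below 50%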;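 note: firefly luciferase from ISG56 promoter only with Renilla not read in this screen; 0% = Sendai virus plus DMSO and 100% = medium plus DMSO without virus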)
Settings: HEK293 RL24 IRF3 luciferase reporter, at 10 µM, stronger effect = higher value

Row | SMILES | inhibition
40 | CN/C(=C/[N+](=O)[O-])NCCSCc1ccc(CN(C)C)o1 | 13.1% (inactive)
41 | Clc1ccccc1CN1CCc2sccc2C1 | 7.48% (inactive)
42 | CNCCCN1c2ccccc2CCc2ccccc21 | 0.658% (inactive)
43 | CC(C)(C)c1ccc(C(O)CCCN2CCC(C(O)(c3ccccc3)c3ccccc3)CC2)cc1 (centres undefined) | 25.2% (inactive)
44 | CCOC(=O)C1=C(C)NC(C)=C(C(=O)OC)C1c1cccc(Cl)c1Cl (centres undefined) | 3.98% (inactive)
45 | O=C1C(CCS(=O)c2ccccc2)C(=O)N(c2ccccc2)N1c1ccccc1 (centres undefined) | 7.23% (inactive)
46 | Cc1noc(NS(=O)(=O)c2ccc(N)cc2)c1C | -9.57% (inactive)
47 | CCn1nc(C(=O)O)c(=O)c2cc3c(cc21)OCO3 | 8.87% (inactive)
48 | CC(C)Oc1ccc2c(=O)c(-c3ccccc3)coc2c1 | -37.9% (inactive)
49 | Cc1oncc1C(=O)Nc1ccc(C(F)(F)F)cc1 | -116% (inactive)
